Assay results from the supplement of paper PMC3545927.
This is one part of the list. No count for the full screen is at hand.

Target: furin, P09958
Assay: furin cleavage Z-score vs untreated control; higher = more cleavage, active = 3.5 or more, inactive = 1 or less, 8 variable residues between constant flanks
How it was run: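 To give the cleavage Z-score, log read counts were set against furin-free reactions, lowess-adjusted and scaled by median absolute deviation. These counts came from PCR adapter-tagged, sequenced DNA released when purified furin cut 8-mer peptides fused to a cDNA oligonucleotide and held on magnetic beads by their N-terminus. Digests were 0.01 ml, 1:10 enzyme:substrate, in 50 mM HEPES pH 7.5 with CaCl2 and NaCl, for 7.5, 15 or 30 min.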

Sequence of furin, P09958 (P09958 whole entry): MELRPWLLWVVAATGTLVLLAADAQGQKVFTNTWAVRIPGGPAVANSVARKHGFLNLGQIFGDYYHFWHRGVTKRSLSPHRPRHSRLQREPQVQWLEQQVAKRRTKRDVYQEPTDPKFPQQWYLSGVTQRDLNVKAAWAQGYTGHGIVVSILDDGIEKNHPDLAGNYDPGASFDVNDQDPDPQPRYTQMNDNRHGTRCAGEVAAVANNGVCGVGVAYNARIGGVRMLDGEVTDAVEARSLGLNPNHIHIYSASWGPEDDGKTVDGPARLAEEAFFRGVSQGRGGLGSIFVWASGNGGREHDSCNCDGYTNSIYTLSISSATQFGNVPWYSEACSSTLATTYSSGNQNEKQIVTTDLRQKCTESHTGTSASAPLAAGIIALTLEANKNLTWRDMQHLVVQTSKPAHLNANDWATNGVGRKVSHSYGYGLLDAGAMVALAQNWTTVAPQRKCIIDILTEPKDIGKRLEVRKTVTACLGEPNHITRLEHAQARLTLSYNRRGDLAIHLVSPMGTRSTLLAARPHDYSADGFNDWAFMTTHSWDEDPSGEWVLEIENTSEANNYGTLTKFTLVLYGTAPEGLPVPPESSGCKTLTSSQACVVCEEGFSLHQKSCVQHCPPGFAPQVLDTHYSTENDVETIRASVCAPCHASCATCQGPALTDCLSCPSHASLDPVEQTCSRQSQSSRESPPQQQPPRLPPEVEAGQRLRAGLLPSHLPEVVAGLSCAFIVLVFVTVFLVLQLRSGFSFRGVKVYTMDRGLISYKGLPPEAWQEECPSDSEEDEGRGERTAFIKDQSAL

| Sequence | furin cleavage Z-score (7.5 min) | furin cleavage Z-score (15 min) | furin cleavage Z-score (30 min) |
| --- | --- | --- | --- |
| CASREVPCHRAGNASASA [HC2437] | 0.554 (inactive) | 0.537 (inactive) | 0.935 (inactive) |
| CATTPTSGSWAGNASASA [HC56] | -1.1 (inactive) | -0.337 (inactive) | -0.847 (inactive) |
| CAETEVPCHRAGNASASA [HC2458] | 0.00837 (inactive) | 0.231 (inactive) | 0.879 (inactive) |
| CARKNRSKNQAGNASASA [FS-3223] | 0.698 (inactive) | -0.524 (inactive) | 0.1 (inactive) |
| CARSSKDTSTAGNASASA [FS-2820] | -0.514 (inactive) | -1.51 (inactive) | -0.361 (inactive) |
| CARSPRSASTAGNASASA [FS-1932] | 4.66 (active) | 5.46 (active) | 7.33 (active) |
| CAWSKRSLSQAGNASASA [FS-3178] | 0.451 (inactive) | 1.67 | 2.52 |
| CARSPRGVLRAGNASASA [FS-3089] | -0.934 (inactive) | -0.739 (inactive) | -0.752 (inactive) |
| CARSKRSPGGAGNASASA [FS-1931] | 9.79 (active) | 8.88 (active) | 8.01 (active) |
| CARSKRSLSCAGNASASA [FS-2183] | 1.81 | 2.42 | 5.07 (active) |
| CARSKRSKNQAGNASASA [FS-1973] | 5.82 (active) | 7.57 (active) | 6.19 (active) |
| CAMAECSQHLAGNASASA [HC1683] | 0.693 (inactive) | -0.153 (inactive) | 0.354 (inactive) |
| CAEANAEDVVAGNASASA [HC1366] | 0.916 (inactive) | -1.42 (inactive) | -0.854 (inactive) |
| CAKHMWNFISAGNASASA [HC1042] | -0.105 (inactive) | -0.376 (inactive) | -0.363 (inactive) |
| CAITGHRMAWAGNASASA [HC317] | -0.992 (inactive) | -0.446 (inactive) | -1.11 (inactive) |
| CAPVYCFTPSAGNASASA [HC413] | 0.856 (inactive) | 1.3 | 0.586 (inactive) |
| CARSKRSSSHAGNASASA [FS-2184] | 7.92 (active) | 8.7 (active) | 6.8 (active) |
| CARSKRNIIGAGNASASA [FS-1869] | 6.5 (active) | 8.47 (active) | 8.95 (active) |
| CARSKRCSCSAGNASASA [FS-2809] | 0.463 (inactive) | -0.402 (inactive) | 1.36 |
| CARSARSPPGAGNASASA [FS-3074] | -0.433 (inactive) | -0.609 (inactive) | -0.311 (inactive) |
| CARSSRSPPGAGNASASA [FS-3098] | -0.0484 (inactive) | 0.711 (inactive) | 1.37 |
| CARSPRSPPGAGNASASA [FS-3091] | 2.88 | 4.13 (active) | 4.13 (active) |

| Sequence | furin cleavage Z-score (7.5 min) | furin cleavage Z-score (15 min) | furin cleavage Z-score (30 min) |
| --- | --- | --- | --- |
| CARSKRDPIIAGNASASA [FS-3206] | -1.19 (inactive) | 0.347 (inactive) | 1.06 |
| CARYPRNVEEAGNASASA [FS-2850] | 4.99 (active) | 7.34 (active) | 7.13 (active) |
| CARSLREFEEAGNASASA [FS-3087] | -2.22 (inactive) | 0.955 (inactive) | 0.853 (inactive) |
| CARRWREVEEAGNASASA [FS-2803] | -0.554 (inactive) | -1.56 (inactive) | 0.0666 (inactive) |
| CARYPRDVRDAGNASASA [FS-2538] | 8.26 (active) | 9.51 (active) | 6.93 (active) |
| CAVPPRYPRDAGNASASA [FS-311] | 5.8 (active) | 6.12 (active) | 6.06 (active) |
| CARYQRSHDDAGNASASA [FS-2320] | 0.707 (inactive) | -0.328 (inactive) | 0.764 (inactive) |
| CAATPCSAHLAGNASASA [HC2463] | 0.828 (inactive) | 1.41 | 1.31 |
| CARHADVIPVAGNASASA [HC728] | -2.29 (inactive) | -0.0929 (inactive) | -1.98 (inactive) |
| CAAEVIAPAVAGNASASA [HC1032] | -0.225 (inactive) | -0.402 (inactive) | -0.162 (inactive) |
| CAVVCCSWSYAGNASASA [HC2048] | -1.44 (inactive) | -0.879 (inactive) | -0.0857 (inactive) |
| CANDSRLKRQAGNASASA [FS-1038] | 6.07 (active) | 5.6 (active) | 6.15 (active) |
| CANDSRHLRNAGNASASA [FS-1647] | 0.543 (inactive) | 0.626 (inactive) | 1.57 |
| CAILWRLKRQAGNASASA [FS-1215] | 10.9 (active) | 9.84 (active) | 7.41 (active) |
| CAFSHRQVRYAGNASASA [FS-929] | 0.403 (inactive) | 1.8 | 2.61 |
| CAVVCRSMSYAGNASASA [HC90] | 1.85 | 0.752 (inactive) | 0.571 (inactive) |
| CALNKSFRRAAGNASASA [FS-354] | 0.697 (inactive) | -0.445 (inactive) | 1.37 |
| CAFRARQIRYAGNASASA [FS-419] | 2.8 | 5.19 (active) | 2.15 |
| CAFRARFRRLAGNASASA [FS-526] | 10.4 (active) | 12.1 (active) | 9.87 (active) |
| CANRARFRRAAGNASASA [FS-64] | 8.77 (active) | 9.51 (active) | 7.84 (active) |
| CADCTTPCSGAGNASASA [HC1951] | 0.95 (inactive) | 0.00642 (inactive) | 1.2 |
